Giardia killer: Giardia lamblia killing | actives 0.15% (n = 340,000) | AID 540267 | activity change, % at 7.66 µM, hits read low | Giardia lamblia trophozoite viability; in the data active = activity change below about -80%; inconclusive = between about -30% and that limit;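 also: parasites exposed to compound for two days anaerobically before the ATP read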
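Media and compound were dispensed first, then trophozoites at 100 cells/well; plates sat 48 hrs at 37 deg C without oxygen before ATP luminescence reagent was added and read after 15-30 min at room temperature.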
TDP1 cell noCPT: qHTS for Inhibitors of human tyrosyl-DNA phosphodiesterase 1 (TDP1): qHTS in cells in absence of CPT; DT40 Tdp1-/- hTDP1 cells, no CPT, ATP luminescence, 48 h; Potency, µM (highest dose often 46.2 µM), for the others: at the highest dose activity change, negative = growth inhibition, actives largely listed as inhibitors; actives 15% (n = 420,000); also: potency is read from the fitted curve at half-maximal effect; nearly all actives have a fitted effect of over 55% in size
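Luminescent ATP content (CellTiter-Glo) served as the growth readout. Knockout chicken DT40 cells expressing human TDP1 were exposed to compounds without camptothecin for a minimum 48 hr at 37 °C.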
TDP1 block: inhibitors of human tyrosyl-DNA phosphodiesterase TDP1 | Q9NUW8 | recombinant TDP1, AlphaScreen DNA substrate cleavage | Potency, µM (highest dose often 130 µM), for inactives: top-dose activity change, negative = inhibition, usual class: inhibitors | actives 0.28% (n = 350,000) | AID 485290; also: potency is read from the fitted curve at half-maximal effect; nearly all actives have a fitted effect of over 40% in size
Target sequence (Q9NUW8 whole entry, looked up): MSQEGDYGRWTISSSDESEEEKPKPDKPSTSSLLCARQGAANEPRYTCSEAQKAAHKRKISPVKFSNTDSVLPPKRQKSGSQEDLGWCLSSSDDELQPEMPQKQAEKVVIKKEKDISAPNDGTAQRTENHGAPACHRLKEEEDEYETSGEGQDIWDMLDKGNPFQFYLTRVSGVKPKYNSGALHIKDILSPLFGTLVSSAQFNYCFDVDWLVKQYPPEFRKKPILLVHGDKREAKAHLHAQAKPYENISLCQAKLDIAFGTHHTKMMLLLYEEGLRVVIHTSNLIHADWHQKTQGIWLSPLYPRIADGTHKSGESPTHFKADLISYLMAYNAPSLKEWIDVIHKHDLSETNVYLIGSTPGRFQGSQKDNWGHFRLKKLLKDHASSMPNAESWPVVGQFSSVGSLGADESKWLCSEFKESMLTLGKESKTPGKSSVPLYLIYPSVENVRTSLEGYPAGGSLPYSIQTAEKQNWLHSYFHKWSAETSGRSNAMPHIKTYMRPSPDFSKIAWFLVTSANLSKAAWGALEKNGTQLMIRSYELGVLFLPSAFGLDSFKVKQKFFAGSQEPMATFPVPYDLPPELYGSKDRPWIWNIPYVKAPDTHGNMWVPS
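Recombinant human Tdp1 (E. coli-expressed, 1 nM final) preincubated with compounds 15 min at room temperature, then 5'-biotin/3'-phosphotyrosine-FITC DNA substrate (15 nM final) added for 5 min. AlphaScreen beads (10 ug/ml final) added 10 min; cleavage lowers signal.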
IL1B secr inh: blocks inflammasome-driven IL-1 beta release; THP-1 LPS/ATP IL-1B secretion, AlphaLISA, 16 h; active compounds read low; activity change, % at 57.5 µM; actives 4.7% (n = 360,000); in the data active = activity change below about -50%; inconclusive = mostly about -30% to -49%
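Secreted IL-1B measured by AlphaLISA bead assay after 16 h compound exposure of THP-1 cells; compounds (final up to 57.5 uM) added 1 h before LPS (250 ng/mL) and ATP (1.25 mM) stimulation; lower signal means less secretion.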
DT40 TDP1 CPT: growth inhibition of DT40 Tdp1-/-;hTDP1 cells with camptothecin (screen for TDP1 inhibitors); chicken DT40 Tdp1-/-;hTDP1 cells + 20 nM CPT, ATP luminescence, 48 h; Potency, µM (top dose mostly 46.2 µM), inactives show top-dose activity change, negative = growth inhibition, usual class: inhibitors; actives 12% (n = 420,000); AID 686979; also: potency is read from the fitted curve at half-maximal effect; nearly all actives have a fitted effect of over 55% in size
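Chicken DT40 Tdp1-/- cells complemented with human TDP1, 400 cells/well, exposed to compounds plus 20 nM camptothecin for at least 48 h at 37 C; viability read as ATP content by CellTiter-Glo luminescence.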
ELG1 repair inh: inhibitors of ELG1-dependent DNA repair in HEK293T cells; actives 2.3% (n = 330,000); HEK293T ELG1-luciferase reporter, luminescence, 16 h; DNA damage induced by 5-fluorouridine; Potency, µM (series often up to 46.1 µM), for the others: at the top dose activity change, negative = inhibition, actives largely listed as inhibitors; also: potency is read from the fitted curve at half-maximal effect; nearly all actives have a fitted effect of over 55% in size
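Overnight (16 hr) co-exposure of 2,000 cells/well to 5-fluorouridine and compound at 37 °C preceded detection. Luciferase was quantified via ONE-Glo luminescence; loss of signal denotes inhibition.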
An asterisk follows results filed as active; [ ] = remark or other dose. The list is not random: actives were taken first. Their share in the collection is about 19%. Unless noted, calls follow the shape of the dose curve; as a rule, active = well fitted curve in the direction sought with a large enough effect; inconclusive = small, poorly fitted or top-dose-only effect, or another doubt; inactive = no such curve, though single readings can be large; an effect the other way counts as inactive or inconclusive. % is scaled to controls: 0 for no effect and ±100 for the full control effect.

For O=S(=O)(c1ccccc1)N1CCN(c2ccnc3cc(Cl)ccc23)CC1 the results were Giardia killer -21.7, TDP1 cell noCPT inconclusive, TDP1 block 0.0%, IL1B secr inh -85.6*, DT40 TDP1 CPT 16.4µM* and ELG1 repair inh inconclusive.
Cc1ccccc1N1CCN(c2ccc(NC(=O)C3CCCCC3C(=O)O)cc2)CC1 (stereo unspecified) was read as Giardia killer -11.3, TDP1 cell noCPT 9.2µM*, TDP1 block 5.3%, IL1B secr inh -2.5, DT40 TDP1 CPT inconclusive and ELG1 repair inh inconclusive.
For COC(=O)CCCC1=CC2=C(c3ccccc3)C(=O)C(C)(OC(=O)C3CCCC3)C(=O)C2=CN1CCCOC(C)C (stereo unspecified) the results were TDP1 block 11.9%[12.3 µM].
CCOc1ccccc1NC(=O)Cn1c(=O)n(-c2ccc(F)cc2)c(=O)c2sc3ccccc3c21 was read as TDP1 cell noCPT inconclusive, TDP1 block 1.3% and DT40 TDP1 CPT 1.5%.
Screening O=C(Nc1ccc(Br)cc1)N1CCc2ccccc2C1 returned Giardia killer -14.3, TDP1 cell noCPT -10.7%, TDP1 block -0.1%[56.1 µM], IL1B secr inh -83.4*, DT40 TDP1 CPT -22.6% and ELG1 repair inh inconclusive.
`Cc1cccc(N(CC(=O)N/N=C/c2cc([N+](=O)[O-])ccc2Cl)S(C)(=O)=O)c1C` gave Giardia killer 2.0, TDP1 cell noCPT 20.6µM*, TDP1 block 4.0%, IL1B secr inh -13.4, DT40 TDP1 CPT inconclusive and ELG1 repair inh 12.5%.
`CCOC(=O)C1=C(O)c2ccccc2C(=O)/C1=C\c1ccc(C)cc1` gave Giardia killer -2.6, TDP1 cell noCPT 5.8µM*, TDP1 block 5.5%, IL1B secr inh 0.0, DT40 TDP1 CPT 5.8µM* and ELG1 repair inh inconclusive.
Screening N#CC(=C1C=CC(=NO)C(Cl)=C1)c1ccccc1 returned TDP1 cell noCPT 1.3µM*, IL1B secr inh -97.7* and DT40 TDP1 CPT 0.651µM*.
For COCCCNC(=S)Nc1ccc2nc3n(c(=O)c2c1)CCCCC3 the results were Giardia killer 6.0, TDP1 cell noCPT -1.6%, TDP1 block 0.0%, IL1B secr inh 31.9, DT40 TDP1 CPT -13.4% and ELG1 repair inh 14.0%.
`Cc1ccc(C)c(CN2C(=O)c3ccccc3S(=O)(=O)c3ccc(C(=O)N4CCN(Cc5ccccc5)CC4)cc32)c1` gave TDP1 cell noCPT 6.51µM*, TDP1 block 4.6% and DT40 TDP1 CPT 6.51µM*.
`COc1ccc(N(C)C(=O)c2oc(=O)c3ccccc3c2-c2ccccc2)c(OC)c1` gave Giardia killer 7.0, TDP1 cell noCPT inconclusive, TDP1 block 8.3%, IL1B secr inh -17.3, DT40 TDP1 CPT inconclusive and ELG1 repair inh -18.6%.
`Cc1c(C(=O)O)oc2c1/C(=N\O)CC(C)(C)C2` gave Giardia killer -20.3, TDP1 cell noCPT -4.4%, TDP1 block 5.5%, IL1B secr inh 9.5, DT40 TDP1 CPT 16.6% and ELG1 repair inh 24.2%.
For Cc1cc(OC(=O)c2cccc(F)c2)c([N+](=O)[O-])c(=O)[nH]1 the results were Giardia killer -13.4, TDP1 cell noCPT -3.2%, TDP1 block 6.0%, IL1B secr inh 7.5, DT40 TDP1 CPT -2.7% and ELG1 repair inh 7.8%.
`CCCCCN(C(=O)CCC(=O)OCC(=O)N(CC)C1CCCCC1)c1c(N)n(CCCC)c(=O)[nH]c1=O` gave Giardia killer 17.8, TDP1 cell noCPT -8.2%, TDP1 block -5.4%, IL1B secr inh -1.8, DT40 TDP1 CPT 1.8% and ELG1 repair inh -3.3%.
`Cc1nn(-c2ccc(N3CCOCC3)nn2)c(C)c1CCC(=O)NCc1ccc(Cl)cc1` gave TDP1 cell noCPT -18.3%, TDP1 block 7.1% and DT40 TDP1 CPT inconclusive.
Cc1ccccc1NC(=O)c1cc2ccccc2o1 was read as Giardia killer -14.4, TDP1 cell noCPT -6.8%, TDP1 block 0.0%, IL1B secr inh 0.6, DT40 TDP1 CPT -19.1% and ELG1 repair inh inconclusive.
Screening Cc1cccc(-c2cc(C(=O)N/N=C/c3cccnc3)c3ccccc3n2)c1 returned Giardia killer 17.1, TDP1 cell noCPT inconclusive, IL1B secr inh -20.3 and DT40 TDP1 CPT inconclusive.
Screening Cc1ccc(F)cc1S(=O)(=O)NCc1nc(N2CCCC2)c2cccc(C)c2n1 returned TDP1 cell noCPT 23.1µM* and DT40 TDP1 CPT inconclusive.
`Cc1cc(N2CCCCC2)nc2ccc(NC(=O)CCC(=O)NCCC(C)C)cc12` gave Giardia killer 1.1, TDP1 cell noCPT -26.6%, TDP1 block 0.5%, IL1B secr inh 0.7, DT40 TDP1 CPT -29.7% and ELG1 repair inh inconclusive.
`Cn1ccc(/C=N/N=C2/NC(=O)CS2)n1` gave Giardia killer -8.7, TDP1 cell noCPT 4.9%, IL1B secr inh 2.9, DT40 TDP1 CPT -1.3% and ELG1 repair inh 13.9%.
Cc1ccc(S(=O)(=O)/N=C(/Nc2ccc(F)cc2F)c2ccc(F)cc2)cc1 was read as Giardia killer 3.0, TDP1 cell noCPT 1.4%, TDP1 block 2.0%, IL1B secr inh 5.9, DT40 TDP1 CPT 0.1% and ELG1 repair inh inconclusive.
`Cc1ccccc1-c1cc2nc(NCCN3CCCC3)n(C)c(=O)c2s1` gave TDP1 cell noCPT inconclusive, IL1B secr inh -27.2 and DT40 TDP1 CPT inconclusive.
`COc1ccc(NC(=O)CN2C(=O)/C(=C3\SC(=S)N(C4CCS(=O)(=O)C4)C3=O)c3ccccc32)cc1` (stereo unspecified) gave Giardia killer 17.8, TDP1 cell noCPT 18.4µM*, TDP1 block 0.0%, IL1B secr inh inconclusive, DT40 TDP1 CPT 9.2µM* and ELG1 repair inh 1.8%.
O=[N+]([O-])c1cccc(/C=C/C=N/Nc2nc(N3CCCCC3)nc(N3CCCCC3)n2)c1 was read as Giardia killer 1.5, TDP1 cell noCPT inconclusive, TDP1 block 3.6%, IL1B secr inh -19.4, DT40 TDP1 CPT -25.4% and ELG1 repair inh -1.9%.
For COc1ccc(-c2cn[nH]c2-c2ccc(OC)cc2O)cc1 the results were Giardia killer -1.0, TDP1 cell noCPT inconclusive, IL1B secr inh -84.5*, DT40 TDP1 CPT inconclusive and ELG1 repair inh 10.3µM*.
For O=C(O)/C=C/C(=O)N1CCN(c2cccc(Cl)c2)CC1 the results were Giardia killer 27.4, TDP1 cell noCPT 5.5%, TDP1 block -2.7%, IL1B secr inh -18.5, DT40 TDP1 CPT 5.6% and ELG1 repair inh 1.5%.
Cn1c(=O)c2c(nc(N3CCOCC3)n2Cc2cccc(Br)c2)n(C)c1=O was read as TDP1 cell noCPT 5.8µM*, TDP1 block 1.1% and DT40 TDP1 CPT 9.2µM*.
`O=C(CCc1ccccc1)Nc1ccccc1OC(=O)c1ccccc1` gave Giardia killer -20.7, TDP1 cell noCPT -23.6%, IL1B secr inh 30.7 and DT40 TDP1 CPT inconclusive.

Screens from PubChem BioAssay.
